Assay outcomes from PubChem BioAssay.
HSF1 inhib: HSF1 inhibition; activity change, negative = inhibition, % at 7.5 µM (by protocol); AID 2098; hit rate 0.77% among 300,000; NIH3T3-HGL HSE-luciferase, MG132-induced, luminescence 8 h; hits give low values;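 active = more than half of replicate wells show activity change below -50%, luminescence cut by over half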;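 note: luciferase reports HSF-1 transcriptional activity via heat shock element; 0% = median of DMSO wells and -100% = zero luminescence signal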
HSF1 activator: increases HSF-1 driven luciferase reporter signal; NIH3T3-HGL HSF-1 luciferase reporter, MG132, 8 h; 100% = twice DMSO control signal; activation, % at 9 µM; hit rate 1.7% among 300,000;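 active = mean replicate activation of at least 50% with a set share of replicates each reaching 50%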;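 note: 0% = median of the neutral control wells and 100% = twice that signal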
HIF activator: HIF pathway transcriptional activation; AID 1910; U2OS HRE-luciferase reporter, luminescence; normalized: DMSO 0%, desferrioxamine 100%; activation, % at 7.5 µM (by protocol); hit rate 0.32% among 300,000;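 active = mean activation of at least 10% of the iron chelator positive control signal, with at least half of replicates also reaching 10%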
ARNT-TACC3 inh: ARNT/TACC3 interaction disruption; inhibition, % at 9.99 µM; AlphaScreen His-ARNT PAS-B/GST-TACC3 binding, luminescence; TACC3 fragment carries E629A point mutation; AID 623870; hit rate 0.66% among 390,000;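 active = mean inhibition of replicates at least 50% and at least half of replicates each reaching 50%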;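 note: 0% = complete ARNT plus TACC3 wells and 100% = ARNT alone without TACC3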
HSP90 inh: inhibitors of HSP90 luciferase refolding in rabbit reticulocyte lysate | luciferase refolding luminescence, 3 h | inhibition, % at 5.6 µM | hit rate 0.91% among 290,000 | AID 1789;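 active = inhibition above the screen-wide mean plus 3 SD, computed separately per campaign, cut at about 16% in these data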;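 note: 0% = DMSO wells and 100% = 60 µM geldanamycin wells; inhibitors lower the luminescence because luciferase stays unfolded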
The depositor's hits bear a star; · = not tested or not shown; + = active, no number. Only some compounds are listed: those with a hit (about 3.1% of all), similar ones and a draw of the others.

SMILES	HSF1 inhib	HSF1 activator	HIF activator	ARNT-TACC3 inh	HSP90 inh
CC(=O)N(C)C[C@@H]1Oc2ncc(C#C[C@@H](C)O)cc2C(=O)N([C@H](C)CO)C[C@H]1C	·	·	·	-3.3	·
Cc1ccc(N2C(=O)N(CC(=O)NCc3ccc(Cl)cc3)C(=O)C2C)cc1 (stereo not given)	-1.0	-0.6	2.6	1.5	-1.1
O=C(C[C@H]1CC[C@@H](NC(=O)CC2CC2)[C@@H](CO)O1)NCc1ccc(Cl)cc1	·	·	·	-4.2	·
C[C@H](CO)N1C[C@H](C)[C@H](CN(C)Cc2ccccc2F)Oc2cc(C3=CCCCC3)ccc2S1(=O)=O	·	·	·	0.9	·
O=C1CC(c2ccccc2Cl)CC(O)=C1C=Nc1ccccc1 (stereo not given)	118.5	151.8*	-0.9	3.0	-1.2
O=C(Nc1ccccc1F)c1ccc([N+](=O)[O-])s1	67.8	101.5*	0.4	31.2	0.1
O=C(O)C1C2C=CC(O2)C1C(=O)Nc1ccc2c(c1)OCCO2 (stereo not given)	-74.0*	-77.2	-0.4	·	10.0
COc1ccc(-c2cc(=O)n(-c3nc4ccccc4[nH]3)[nH]2)cc1	7.4	2.6	1.1	46.7*	-2.1
COc1ccc(C[C@H]2CN3C(=NC[C@@H]3Cc3ccccc3)N2CCNC(=O)c2ccc(C)c(Br)c2)cc1	6.3	26.1	-0.1	21.6	16.7*
C/C(=N\Nc1cccc2cccnc12)c1ccc[nH]1	36.4	63.3*	2.2	-0.3	7.8
CCOC(=O)/C=C(\C)Nc1cc(C)nn1-c1ccccc1	31.1	53.9*	-0.3	-2.6	4.4
O=C(Nc1nc(-c2cccs2)cs1)c1ccc(S(=O)(=O)N2CCCCC2)cc1	-60.6*	-69.8	-0.3	2.2	0.9
CCOC(=O)c1ccc(N2C(=O)CC(N3CCN(Cc4ccccc4)CC3)C2=O)cc1 (stereo not given)	-4.0	3.3	0.1	-6.4	3.5
CCOC(CNC(=O)c1cc(C)nn1-c1ccccc1)OCC	1.5	1.6	0.0	-11.9	1.2
Cc1cc(C)c(NN=c2c(=O)c3ccccc3c2=O)c(C)c1	25.3	67.3*	3.2	1.7	5.4
COc1cc([N+](=O)[O-])cc(/C=N/NC(=O)CC#N)c1O	-4.1	8.0	-0.5	·	3.2
O=C(C1CCCN(Cc2ccccc2F)C1)N1CCc2ccccc2C1 (stereo not given)	-3.8	-18.9	108.4*	-3.7	2.9
Cc1ccc(NC(=O)c2ccc3nc[nH]c3c2)nc1	12.9	39.2	1.7	4.0	-3.3
Cc1ccc(-c2ccc3c(c2)O[C@H](CN(C)Cc2cccnc2)[C@H](C)CN([C@@H](C)CO)S3(=O)=O)cc1	·	·	·	6.7	·
C[C@@H]1CN([C@@H](C)CO)C(=O)Cc2cc(NC(=O)Nc3cccc4ccccc34)ccc2O[C@@H]1CN(C)Cc1ccc(C(=O)O)cc1	·	·	·	+	·
CC(C)c1ccc(OCC(=O)N2CCCCCC2)c(Br)c1	60.8	101.1*	1.5	0.3	-4.4
CC(=O)c1cccc(NC(=O)COc2ccccc2C(=O)c2cc(C#N)c(=O)n(C3CCCCC3)c2)c1	-3.4	-15.2	0.1	-4.4	3.1
Cc1oc(-c2cccc(Cl)c2)nc1CS(=O)(=O)CC(=O)NC1CC1	24.5	57.1*	-0.3	-5.9	-1.3
COC(=O)C1NN=C(C(=O)c2ccc(Cl)cc2)C1c1ccc(OC)cc1 (stereo not given)	18.9	53.9*	-0.2	2.5	1.2
CCC1Sc2ccc(S(=O)(=O)Nc3ccc(OC)cc3)cc2NC1=O (stereo not given)	-56.3*	-66.3	-0.2	3.3	3.9
SMILES	HSF1 inhib	HSF1 activator	HIF activator	ARNT-TACC3 inh	HSP90 inh
Cc1[nH]n(-c2ccccc2)c(=O)c1C=NCCc1ccccc1	44.5	89.8*	1.4	-3.8	0.6
CC(=O)n1cc([C@@H]2C=C(C(=O)N3CCN(Cc4ccccc4)CC3)O[C@H](OCCCCO)C2)c2ccccc21	·	·	·	4.3	·
O=C(Nc1ccc(N2C(=O)C3C4C=CC(C4)C3C2=O)cc1)Nc1nncs1 (stereo not given)	-85.8*	-88.6	0.1	-0.2	·
Cc1ccc(/C=C/c2nnc(-c3ccccc3)o2)cc1	19.4	54.6*	1.6	-0.3	-0.7
CCC(=O)N1C[C@@H](O)COC[C@H]2O[C@@H](CC(=O)NCc3cc(F)cc(F)c3)CC[C@@H]21	·	·	·	-19.9	·
O=C(C[C@@H]1CC[C@H](NS(=O)(=O)c2ccc(F)cc2)[C@@H](CO)O1)NCc1ccc(Cl)c(Cl)c1	·	·	·	5.7	·
COc1ccc(CN2CCN(Cc3c[nH]c4ccccc34)CC2)cc1	-3.4	34.8	1.9	-19.9	1.2
CCc1nn(C(C)C(=O)NC(C)CCc2ccco2)c(=O)c2cc3occc3n12 (stereo not given)	65.6	128.9*	0.1	-4.9	9.7
O=C(OCCOc1ccccc1)c1cccc(S(=O)(=O)N2CCOCC2)c1	·	·	·	-5.5	·
Cc1nnnn1/C(=C\c1ccccc1)C(=O)OCC(=O)Nc1ccc(Cl)cc1F	341.3	333.5*	1.3	0.5	·
COc1ccc(NCc2nnc(SCC(=O)Nc3ccccc3OC)o2)cc1	-1.1	1.5	0.3	-12.6	2.6
Cc1cccc2sc(N(CCCN(C)C)C(=O)c3ccc4ncsc4c3)nc12	-12.7	-8.9	1.7	6.7	16.6*
O=C(CNC(=O)C12CC3CC(CC(C3)C1)C2)NC1=NCCS1	-11.8	-13.6	0.0	-2.4	-0.5
COc1c(Cl)cccc1-c1cn2ccc(C)cc2n1	26.4	57.8*	1.7	-3.0	2.7
COc1ccc(S(=O)(=O)Nc2ccc3c(c2)C(=O)N([C@@H](C)CO)C[C@@H](C)[C@@H](CN(C)C(=O)CCC(F)(F)F)OCCCC[C@@H](C)O3)cc1	·	·	·	-1.0	·
O=C(COc1ccccc1)Nc1nnc(S(=O)(=O)N2CCCCCC2)s1	-71.0*	-77.6	0.1	20.9	1.2
Cc1nnnn1/C(=C\c1ccccc1)C(=O)OCC(=O)Nc1cccc(S(=O)(=O)N(C)C)c1	·	·	·	-4.2	·
CC1(C)CC(=O)C(C(C2=C(O)CC(C)(C)CC2=O)c2ccc(Br)s2)C(=O)C1 (stereo not given)	102.2	123.8*	-0.3	16.4	-2.3
Clc1ccc2nc(CSc3nc4ccccc4o3)cn2c1	74.6	100.5*	-0.3	-4.7	7.6
O=C(c1ccco1)N1CCCN(Cc2cn[nH]c2-c2ccc(-c3ccccc3)cc2)CC1	34.0	76.3*	4.3	3.5	8.5
Cc1nn(-c2ccccc2)c(C)c1/C=N/Nc1nc2ccccc2[nH]1	337.4	422.6*	1.3	18.2	6.8
C[C@H]1CN([C@@H](C)CO)S(=O)(=O)c2ccc(/C=C/c3ccccc3)cc2O[C@@H]1CN(C)C(=O)CN1CCOCC1	·	·	·	2.2	·
C[C@@H]1CN([C@H](C)CO)C(=O)CCCn2nncc2CO[C@H]1CN(C)C(=O)Nc1ccccc1F	·	·	·	-7.3	·
CC1=C(C(=O)Nc2ccccn2)C(c2ccc(Br)cc2)NC(=S)N1 (stereo not given)	31.0	39.3	3.7	-3.4	-1.7
Cc1ccc2nc(N3CCN(Cc4nnnn4Cc4ccccc4)CC3)c(C#N)cc2c1	-61.8*	-69.0	0.3	-7.0	1.9
COc1ccc(C(=O)CN2C(=O)c3ccccc3S2(=O)=O)cc1Br	-4.1	1.3	-1.9	-0.7	5.2
Cc1ccc2[nH]c3c(c2c1)CC/C(=C/c1ccccc1)C3=O	34.7	61.9*	6.8	0.9	14.8
O=C(/C=C\c1ccccc1OC(=O)c1ccccc1F)c1cc2ccccc2o1	123.8	166.3*	4.1	0.4	-2.0
Cc1cccc(NC(=O)Nc2cc(C)cc(C)n2)c1	19.4	53.3*	2.1	1.5	0.6
